From PubChem BioAssay (NCI)
About 79,000 compounds went through this panel and 15% of them were active in at least one assay; those are over-represented in the sample as a whole. Rule as the data show it: active = growth inhibition above about 70%; inactive = the rest.

Assays:
[1] = NCI Yeast Anticancer Drug Screen. Data for the rad50 strain (AID 155);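 also: 0% = growth of vehicle-only cultures of the same strain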; conditions: S. cerevisiae rad50 strain growth inhibition; at 50.0 µM; stronger effect = higher value
Procedure, shortened: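 Readout: growth inhibition relative to vehicle-treated cultures. Compound exposure was carried out in a genetically defined yeast strain deficient in DNA damage repair.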

[2] = NCI Yeast Anticancer Drug Screen. Data for the mec2-1 strain (AID 157); conditions: S. cerevisiae mec2-1 strain, at 50.0 µM, stronger effect = higher value
Procedure, shortened: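 Strain: mec2-1 (DNA repair/cell cycle alteration). Compound exposure, then growth measured; inhibition expressed relative to vehicle.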

[3] = NCI Yeast Anticancer Drug Screen. Data for the sgs1 mgt1 strain (AID 161);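 also: 0% = growth of cultures given vehicle only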; conditions: S. cerevisiae sgs1 mgt1 strain, at 50.0 µM, stronger effect = higher value
Procedure, shortened: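 Genetically altered yeast, compound exposure, growth inhibition relative to vehicle.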

[4] = NCI Yeast Anticancer Drug Screen. Data for the cln2 rad14 strain (AID 165);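 also: 0% = growth equal to vehicle treated cultures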; conditions: S. cerevisiae cln2 rad14 strain, at 50.0 µM, stronger effect = higher value
Procedure, shortened: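 Compounds are applied to the cln2 rad14 yeast strain, and growth is then compared with that of vehicle-treated cultures to give inhibition.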

[5] = NCI Yeast Anticancer Drug Screen. Data for the bub3 strain (AID 167); conditions: S. cerevisiae bub3 mutant strain, at 50.0 µM, stronger effect = higher value
Procedure, shortened: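 Readout: yeast growth inhibition, expressed relative to vehicle-only wells. The test organism is a mutant strain from a panel with lesions in DNA repair or checkpoint genes.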

[6] = NCI Yeast Anticancer Drug Screen. Data for the mlh1 rad18 strain (AID 175); conditions: S. cerevisiae mlh1 rad18 strain growth inhibition; at 50.0 µM; stronger effect = higher value
Procedure, shortened: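 Read-out is yeast growth inhibition, calculated against vehicle-only controls. The compound was applied to a strain engineered with DNA damage repair alterations.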

Measured: growth inhibition

COc1ccc(/C=C2\N=C(NN)N=C2Cl)cc1
inactive: [1] -8.2% | [2] -30.9% | [3] 4.55% | [4] 23.4% | [5] -0.35% | [6] -13.3%

CCCCN(CCCC)C(C)=O
inactive: [1] -45.1% | [2] -4.85% | [3] 17.1% | [4] -35% | [5] 5.15% | [6] -8.2%

CC1=CC2OC3C(OC(=O)c4ccccc4)C(OC(=O)c4ccccc4)C(C)(C2(COC(=O)c2ccccc2)CC1)C31CO1 (stereo unspecified)
inactive: [1] 6.3% | [2] -3.1% | [3] 1.55% | [4] 7.8% | [5] 4.85% | [6] 17.7%

C=COCCC(C(=O)OCC)C(=O)OCC
inactive: [1] 13.5% | [2] 26.5% | [3] 17.8% | [4] 4.2% | [5] 40.6% | [6] 13.1%

CCOC(=O)c1ccc(NCc2ccc3nc(OC)c(OC)nc3c2)cc1
inactive: [1] -5.7% | [2] -20.5% | [3] -13.7% | [4] 14.9% | [5] 6.85% | [6] -19.4%

Cc1ccccc1N=Cc1ccccc1[N+](=O)[O-]
inactive: [1] 17.1% | [2] 9.65% | [3] -1.1% | [4] -22.2% | [5] -0.6% | [6] 8.1%

O=C(OCC1CCCO1)c1ccccc1 (stereo unspecified)
inactive: [1] 8.4% | [2] 13.2% | [3] -15.3% | [4] -18.4% | [5] -8.75% | [6] -11%

C=C1CC(CCCCCCC2CC(=C)C(=O)O2)OC1=O (stereo unspecified)
inactive: [1] 11.2% | [2] 1.05% | [3] -0.35% | [4] 2.3% | [5] 25.4% | [6] -25.9%

O=C(CI)NCC(O)CNC(=O)CI
inactive: [1] 16.9% | [2] 13.9% | [3] 18% | [4] 27.6% | [5] 9.2% | [6] 36.5%

CC1(C)OC(=O)C(C)(C)OC1=O
inactive: [1] -11.7% | [2] -5% | [3] 7.05% | [4] 12.3% | [5] 8.4% | [6] -3.15%

COc1ccc2c(Cl)ccnc2c1OC
inactive: [1] 15.3% | [2] 6.1% | [3] 10.9% | [4] -15% | [5] 23.4% | [6] 21.8%

CCOC(=O)c1ccc(NC(=S)Nc2ccccc2S)cc1
inactive: [1] 16.4% | [2] 16.4% | [3] 22.9% | [4] 9.35% | [5] 10.1% | [6] 11.9%

CCCCCCCCCCCCCCCCOc1cccc(/C(=N/NS(C)(=O)=O)N2CCCCC2)c1
inactive: [1] -16.1% | [2] -30.6% | [3] -8.3% | [4] 1.75% | [5] -16.8% | [6] -5.5%

CN1NC(c2ccc(Cl)cc2)=C(C#N)C(=O)CC1c1ccccc1 (stereo unspecified)
inactive: [1] 2.1% | [2] -7.95% | [3] -5.05% | [4] 10.5% | [5] -20.4% | [6] 2.35%

CCOC(=O)C1(C)CCCc2sc(N)c(C#N)c21 (stereo unspecified)
inactive: [1] -42.4% | [2] -7.55% | [3] -11.1% | [4] -6.45% | [5] -14.2% | [6] 5.45%

COC(=O)CSc1[nH]c2nc(C)nc(Nc3ccccc3)c2c1C#N
inactive: [1] -13.8% | [2] -19.2% | [3] -9.85% | [4] -6.75% | [5] -27.8% | [6] 16.1%

CCOC(=O)c1nnsc1NN
inactive: [1] 8.8% | [2] -7.45% | [3] -47.6% | [4] 0.95% | [5] -22.4% | [6] -4.1%

O=C1NC(=O)C(c2ccco2)N1 (stereo unspecified)
inactive: [1] 3.7% | [2] -1.55% | [3] -12.2% | [4] 4.8% | [5] -16.7% | [6] 8.2%

CCOC(=O)c1ccc(NC(=O)Nc2cccc(Cl)c2)cc1
inactive: [1] -4.2% | [2] 34.5% | [3] 50% | [4] -17.9% | [5] 25.4% | [6] 23.9%

O=C(c1ccc(Cl)cc1)N(C(=S)N1CCN(c2ccccc2)CC1)C1CCCCC1
inactive: [1] 7.95% | [2] -11.3% | [3] -19.5% | [4] 22.7% | [5] -21% | [6] -4.05%

CC(=O)OCC12CC(c3ccoc3)OC3CCC4C(=O)OC(CC1C)C4(C)C32 (stereo unspecified)
inactive: [1] -19.4% | [2] -29.4% | [3] -18.6% | [4] 4.3% | [5] -23.9% | [6] -22.8%

CCCCCCCCN(c1ccc(C(=O)NC(CCC(=O)OCC)C(=O)OCC)cc1)S(=O)(=O)c1ccc(C)cc1 (stereo unspecified)
inactive: [1] -14.6% | [2] -4.5% | [3] -18.9% | [4] -24.6% | [5] -3.6% | [6] -12.2%

O=C(O)C(CCc1cccc(Cl)c1)C(=O)O
inactive: [1] 8.1% | [2] -13.8% | [3] -0.85% | [4] 2.15% | [5] 4.35% | [6] -11.6%

CCCC(=O)OCc1ccc(Cl)cc1Cl
inactive: [1] 31.6% | [2] 13.3% | [3] 14.8% | [4] 7.75% | [5] 0% | [6] 13.9%

CCOC(=O)c1ccc(NC(=S)NC(=O)c2cccs2)o1
inactive: [1] 43.4% | [2] 49.8% | [3] 39.4% | [4] 36.1% | [5] 31.2% | [6] 63.4%

CSc1cnn(CCC#N)c(=O)n1
inactive: [1] 16.4% | [2] 14.1% | [3] 19.9% | [4] 2.4% | [5] 15.7% | [6] 2.35%

O=C(CSCC(=O)c1ccc([N+](=O)[O-])cc1)c1ccc([N+](=O)[O-])cc1
inactive: [1] -19.4% | [2] -29.6% | [3] 9.85% | [4] -0.65% | [5] -20.1% | [6] -5%

C/C(C=C1C(=O)NC(=S)NC1=O)=C\c1ccccc1
inactive: [1] 13.5% | [2] -2.55% | [3] 8.35% | [4] -4.55% | [5] -8.5% | [6] 14.1%

NC(=O)CS
inactive: [1] -14.3% | [2] -17.2% | [3] -21.8% | [4] -11.7% | [5] -14.1% | [6] -22.1%

O=C1Cc2nc3ccccc3nc2CC(=O)c2ccccc21
inactive: [1] 4.9% | [2] 10.9% | [3] 9.35% | [4] -19.9% | [5] -12.1% | [6] 13.3%

CN(C)C(=S)N(C(=S)N(C)C)c1ccc(Cl)cc1
inactive: [1] -7.9% | [2] -11.8% | [3] -7.15% | [4] -4.1% | [5] 3.1% | [6] -17.8%

COCCNc1cncc(C(N)=O)c1
inactive: [1] 15% | [2] 6.9% | [3] 9.15% | [4] -19.2% | [5] 2.45% | [6] 10.9%

CC(=O)c1ccc2c(c1)-c1ccccc1C(=O)C2=O
inactive: [1] -24.6% | [2] -22.7% | [3] 10.3% | [4] -19.8% | [5] -15.3% | [6] 5.85%

CCOC(=O)CC(=O)C1CCC2C3CC=C4CC(O)CCC4(C)C3CCC12C (stereo unspecified)
inactive: [1] 36.5% | [2] 8.3% | [3] 47.4% | [4] 25.9% | [5] 2.1% | [6] 33.9%

CC(=O)SC1CS(=O)(=O)CC1SC(C)=O (stereo unspecified)
inactive: [1] 60.8% | [2] 52.9% | [3] 59% | [4] 40.2% | [5] 44.5% | [6] 63.5%

NC(=O)/N=N/C(N)=O
inactive: [1] 10.8% | [2] -1.05% | [3] 13.6% | [4] 15.2% | [5] 21.1% | [6] 27.7%

N#CC(C#N)=C(N)/C(C#N)=C/c1ccc2[nH]ccc2c1
inactive: [1] -11% | [2] 6.95% | [3] -29.2% | [4] -24.9% | [5] -26.6% | [6] -24.1%

Cc1[nH]c2ccccc2c1C(CC(=O)O)c1ccccc1 (stereo unspecified)
inactive: [1] 13.6% | [2] -1.4% | [3] -12.8% | [4] -4.85% | [5] -4.55% | [6] -4.4%

COc1ccc(C=Nc2ccc([N+](=O)[O-])cc2O)cc1
inactive: [1] 12.9% | [2] 2.7% | [3] 12.1% | [4] -10.9% | [5] 19.6% | [6] 1.6%

Cc1ccc(/C(O)=C/c2nc3ccccc3oc2=O)cc1
inactive: [1] 20.2% | [2] 35.4% | [3] -7.5% | [4] -18.7% | [5] 25.9% | [6] 0.85%

CN(C)Cc1ccccc1COC(=O)c1ccc([N+](=O)[O-])cc1Cl
inactive: [1] -8.9% | [2] -12.6% | [3] 10.8% | [4] -29.1% | [5] 3.65% | [6] -34.1%
